Measurements taken from PubChem BioAssay AID651820 (National Center for Advancing Translational Sciences (NCATS), 2012).
The whole screen tested about 340,000 compounds, of which about 12,000 (3.5%) were called active. Entries that show only a call come without a potency. Another 18% or so got no clear call; they are omitted. Calls come from the whole dose curve; as a rule, active = well fitted inhibition curve with a large enough effect; inconclusive = small, poorly fitted or top-dose-only effect, or another doubt; inactive = no such curve, though single readings can be large or run the other way. The sample as a whole holds a higher share of actives than the screen did.

Assay: qHTS Assay for Inhibitors of Hepatitis C Virus (HCV)
Settings: Huh7.5.1 HCVcc-Cre infection, luciferase reporter, 44 h; series mostly up to 41.8 µM
Source text: Hepatitis C virus (HCV) infects about 200 million people in the world. Many infected people progress to chronic liver disease including cirrhosis with a risk of developing liver cancer. To date, there is no effective vaccine for hepatitis C. Current therapy based on interferon is only effective in about half of the patients and is associated with significant adverse effects. The fraction of people with HCV who can complete a successful treatment is estimated to be no more than 10 percent. Recent development of direct-acting antivirals against HCV, such as protease and polymerase inhibitors, is promising but still requires combination with peginterferon and ribavirin for maximal efficacy. In addition, these agents are associated with high rate of resistance and many have significant side effects. Due to the lack of a culture system for infectious HCV, the search for new HCV drugs has been greatly hampered. […] High-throughput screening (HTS) with an infectious HCV system would cover the complete spectrum of potentially druggable targets in all stages of HCV lifecycle, and would have more biological relevance than other cell-based assays. Moreover, targeting several key processes in the viral life cycle may not only increase antiviral efficacy; more importantly, it may also reduce the capacity of the virus to develop resistance to the compound. The goal of this project is to identify novel HCV inhibitors as new therapies for hepatitis C, using a highly sensitive and specific assay platform which is based on a HCV infectious cell culture system established in the laboratory and adapted for high-throughput HCV drug screen. NIH Chemical Genomics Center [NCGC] NIH Molecular Libraries Probe Centers Network [MLPCN] MLPCN Grant: MH095511 Assay Submitter (PI): Jake Liang, NIDDK
The assay will start with plating 1,000 cells/well in 3 µL volume and culture for 4 h. Then 23 nL of compounds from the library collection will be added to each well, followed by adding 2.5 µL of HCVcc-Cre virus (~ 0.5 moi) and further cultured for 44 h before the luciferase assay. A volume of 4.5 µL luciferase substrates will be added to each well and the plates will be incubated at room temperature for 15 min. and then read for 15 sec. for the luciferase activity

Row | SMILES | Potency | activity change, negative = inhibition
1 | Cc1ccc(NC(=O)c2cccc(S(=O)(=O)N3CCCc4ccccc43)c2)nc1 | 10 µM (active) | –
2 | COC(=O)c1cc(-c2cccs2)nc2ccccc12 | 12.6 µM (active) | –
3 | CC(=O)NCCC(=O)Nc1cc(S(=O)(=O)N2CCCCC2)ccc1Oc1cccc(C)c1 | inactive | –
4 | COc1ccccc1N(CC(=O)Nc1c(C)n(C)n(-c2ccccc2)c1=O)S(=O)(=O)c1ccccc1 | inactive | –
5 | O=C(OCC(=O)N1CCc2ccccc21)C1CCCN1S(=O)(=O)c1ccc(Cl)cc1 (configuration not stated) | inactive | –
6 | NC(=O)c1ccc(NC(=O)COC(=O)c2ccc([N+](=O)[O-])cc2)cc1 | inactive | –
7 | COc1ccc(C(=O)OCC(=O)c2ccc(Cl)s2)c(OC)c1OC | 2.51 µM (active) | –
8 | O=[N+]([O-])c1ccc(NS(=O)(=O)c2ccccc2)c(Cl)c1 | inactive | –
9 | COc1ccc(S(=O)(=O)N2CCOCC2)cc1NC(=O)Cc1c(F)cccc1Cl | inactive | –
10 | O=C(Nc1ccc2nc3n(c(=O)c2c1)CCCC3)c1ccc(Cl)nc1 | inactive | –
11 | CCOc1ccc2[nH]c(C(=O)N/N=C/c3cccc(OC)c3OC)cc2c1 | 12.6 µM (active) | –
12 | S=C(Nc1ccc(Cl)cc1Cl)N1CCCC1 | inactive | –
13 | COCCOC(=O)C1=C(C)N=c2s/c(=C\c3cccs3)c(=O)n2C1c1cccs1 (configuration not stated) | inactive | –
14 | CCC(CO)Oc1cc(NC(=O)c2cccc(F)c2)c2ncn(C(C)C)c2c1 (configuration not stated) | 0.562 µM (active) | –
15 | Cc1c(C(=O)Nc2ccccc2)sc2nc3n(c(=O)c12)CCCCC3 | inactive | –
16 | O=C(CNC(=O)c1ccccc1F)OCC(=O)c1c[nH]c2ccccc12 | inactive | –
17 | CN(c1cccc(NC(=O)c2ccc(CN3CCc4ccccc4C3)cc2)c1)S(C)(=O)=O | 11.2 µM (active) | –
18 | Cc1nc(NC(=O)CN(C)S(=O)(=O)c2ccc(Cl)cc2)sc1C | inactive | –
19 | CCNC(=O)N(CC)C[C@H]1N[C@@](CC)(C(=O)OC)[C@H]2C(=O)N(Cc3ccccc3)C(=O)[C@@H]12 | – | 23% [at 8.37 µM] (inactive)
20 | COc1ccc(Cl)cc1C(=O)NCC#N | inactive | –
21 | CS(=O)(=O)c1ccc(Cl)c(NC(=O)COC(=O)c2cccc(S(=O)(=O)N3CCCC3)c2)c1 | inactive | –

Row | SMILES | Potency | activity change, negative = inhibition
22 | CC[C@]12c3[nH]c4ccc(Cl)cc4c3CCN1C(=O)[C@@H](CC(=O)NCCCOC)C[C@@H]2C(=O)N1CCN(C(=O)c2ccco2)CC1 | inactive | –
23 | CCCCCCCCCCOC(=O)Cn1c(COc2cccc(OC)c2)[n+](C)c2ccccc21 | inactive | –
24 | CC(C)N(C(=O)CSc1nnc(NC2CC2)s1)c1ccccc1 | inactive | –
25 | Cc1ccc(C)c(N2CCN(C(=O)CCc3nc4ccccc4[nH]3)CC2)c1 | – | 3.71% [at 8.37 µM] (inactive)
26 | COc1cccc(NC(=O)CN(C)CC(=O)c2c(N)n(Cc3ccccc3)c(=O)n(C)c2=O)c1 | inactive | –
27 | CCN(C(=O)CSc1ncnc2sccc12)c1c(N)n(Cc2ccccc2)c(=O)[nH]c1=O | inactive | –
28 | C=CCNC(=O)/C(=C\c1cccc([N+](=O)[O-])c1)NC(=O)c1ccccc1 | inactive | –
29 | COC(=O)c1c(-c2ccsc2)oc2ccc(-c3cc(OC)c(OC)c(OC)c3)cc12 | 12.6 µM (active) | –
30 | O=C1C2C3C=CC(C3)C2C(=O)N1c1ncc([N+](=O)[O-])s1 (configuration not stated) | inactive | –
31 | CCN(CC(=O)Nc1ccc(OC)cc1)C(=O)c1ccc(=O)n(Cc2ccccc2)n1 | inactive | –
32 | O=C(NNC(=O)c1cc(S(=O)(=O)N2CCCCC2)ccc1Cl)c1ccccc1O | inactive | –
33 | COC(=O)CNc1nc(Cl)nc(N2CCC(C)CC2)n1 | inactive | –
34 | Cn1c(-c2ccc(F)cc2)cnc1SCC(=O)NCc1ccco1 | inactive | –
35 | Cc1c(C(=O)Nc2ccccn2)oc2ccc(Br)cc12 | inactive | –
36 | CCOC(=O)C1(Cc2cccc(OC)c2)CCN(C(C)CC(C)(C)O)CC1 (configuration not stated) | inactive | –
37 | O=C(COC(=O)CCOc1ccccc1)Nc1cc(S(=O)(=O)N2CCCCC2)ccc1Cl | inactive | –
38 | CCCCN(CC)C(=O)c1ccc2c(c1)OCO2 | inactive | –
39 | Cn1c(=O)[nH]c2c(c(C(=O)O)nn2C)c1=O | inactive | –
40 | COC1C(CO)OC(n2cnc3c(=S)nc(N)[nH]c32)C1O (configuration not stated) | inactive | –
41 | COc1ccc(NS(=O)(=O)c2cc(NC(=O)/C=C/c3cc(OC)c(OC)c(OC)c3)ccc2N2CCCCC2)cc1 | inactive | –
42 | C/C(CC(=O)Nc1ccc(N(C)C)cc1)=N\NC(=O)c1ccccc1F | inactive | –

Row | SMILES | Potency | activity change, negative = inhibition
43 | CCOC(=O)c1cc(-c2ccccc2C)n(Cc2cc(C)no2)n1 | inactive | –
44 | CN(CC(=O)NCc1cccnc1)S(=O)(=O)c1cc(Cl)ccc1Cl | inactive | –
45 | Cc1nn(C(C)C(=O)N2CCOCC2)c(=O)c2nn(-c3ccccc3)c(C)c12 (configuration not stated) | inactive | –
46 | COc1ccc(CNC(=O)CN2C(=O)c3ccccc3S2(=O)=O)cc1 | inactive | –
47 | C[C@H](O)[C@@H]1C(=O)N2CCc3ccc(N4CCOCC4)cc3[C@@H]2C[C@@H]1N(C)C(=O)C(C)(C)C | – | -22.9% [at 8.37 µM] (inactive)
48 | CC1(C)CC(=O)C=C(c2ccc(Cl)c(C(F)(F)F)c2)C1 | inactive | –
49 | Cc1ccccc1OCC(=O)Nc1ccc(S(=O)(=O)N2CCOCC2)cc1 | inactive | –
50 | O=C(CCc1ccccc1Cl)Nc1ccc(S(=O)(=O)Nc2nccs2)cc1 | inactive | –
51 | O=C(CSc1nnc(N2CCOCC2)n1-c1cccc(F)c1)N1CCN(c2ccccn2)CC1 | inactive | –
52 | Cc1ccc(S(=O)(=O)N2CCN(C(=O)COC(=O)/C=C/c3cccc(Cl)c3)CC2)c(C)c1 | inactive | –
53 | COc1ccccc1OCCNc1cc(N2CCOCC2)ccc1[N+](=O)[O-] | 14.1 µM (active) | –
54 | Cc1ccc(C2CCN(C(=S)Nc3cccc(Cl)c3)C2)cc1 (configuration not stated) | 12.6 µM (active) | –
55 | CCCCNC(=O)CSc1nnc(-c2ccco2)n1C | inactive | –
56 | CN1CCN(CCCCOc2cccc3ccccc23)CC1 | 10 µM (active) | –
57 | CCCCNC(=O)C(C)N(CCN(C)C)C(=O)CCCN1C(=O)NC(c2ccc(Cl)cc2)C(C(=O)OCc2ccccc2)=C1C (configuration not stated) | 11.2 µM (active) | –
58 | N#CCCN(C(=O)COC(=O)c1ccc(S(=O)(=O)N2CCCCCC2)cc1)c1ccccc1 | inactive | –
59 | CCOC(=O)CC1(NC(=O)c2cc(COc3cncc(Cl)c3)on2)CCCCC1 | 10 µM (active) | –
60 | CSCCC(NC(=O)c1ccco1)C(=O)NCCc1ccc(F)cc1 (configuration not stated) | inactive | –
61 | CC(Nc1nc(C(F)(F)F)nc2ccccc12)c1cccs1 (configuration not stated) | 10 µM (active) | –
62 | Cc1ccc(-c2nn(-c3ccc(F)cc3)cc2C(=O)NCC(c2cccs2)N2CCOCC2)cc1 (configuration not stated) | inactive | –
